Assay results published in PubChem BioAssay AID2023 (NMMLSC, 2009).
Out of some 320,000 compounds screened, about 1,100 (0.34%) were called active. Many of the other results were omitted from the sample, so actives are more common in it than they were. Unmarked numbers belong to inactive results.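 How the source made its calls: active means GFP response vs DMSO above a set limit, about the screen mean plus 3 SD (cut at about 150% in these data); inconclusive means under 70 cell events counted for the yeast strain; inactive means the rest.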

Assay: TOR pathway LAP4-GFP level changes – S. cerevisiae, multiplex flow cytometry, MLPCN library, primary screen (AID 2023)
Conditions: 3 h, at 10 µM, active compounds read high

Compared with `Cc1cccc2c(CCN)c[nH]c12`, `C/C(CCc1c[nH]c2ccccc12)=N\O` is lower in GFP response vs DMSO: 105% for the first, 102% for the second.

Compared with `CN(C)C(=O)NC(O)C(Cl)(Cl)Cl` (stereo not given), `Cc1ccc(S(=O)(=O)N(C)c2ccc(C(=O)NCC3(N(C)C)CCCCC3)cc2)cc1` is lower in GFP response vs DMSO: 108% for the first, 91.7% for the second.

First: COc1ccc(CN2C(=O)NC(=O)/C(=C\c3ccc(OC)c(OC)c3OC)C2=O)cc1
Second: COc1cccc(N2C(=O)NC(=O)/C(=C\c3cn(C)c4ccccc34)C2=O)c1
The GFP response vs DMSO of the first is higher: 109% for the first, 104% for the second.

`O=C1NC(=O)N(Cc2ccco2)C(=O)/C1=C\c1cccn1CCOc1ccccc1` and `O=C1NC(=O)N(CCc2ccc(F)cc2)C(=O)/C1=C/C=C/c1ccccc1` are the same in GFP response vs DMSO: 111% for the first, 111% for the second.

Compared with `O=C(Cc1ccccc1)N1CCN(C2CCCCCC2)CC1`, `CC1CCC(N(C)C2CCN(C)CC2)CC1` (stereo not given) is lower in GFP response vs DMSO: 95.7% for the first, 94.4% for the second.

With `CNCC[C@H](Oc1ccc(C(F)(F)F)cc1)c1ccccc1` the GFP response vs DMSO was 106%.

For `NCCc1c[nH]c2ccc(O)cc12`, the GFP response vs DMSO was 307% [may fluoresce violet] (active).
In the case of `COc1ccc(N2C(=O)/C(=C/c3ccco3)C(=O)NC2=S)cc1`, the GFP response vs DMSO is reported as 170% (active).
In the case of `O=C1NC(=O)N(Cc2ccco2)C(=O)/C1=C\c1ccc(-c2ccc(F)cc2)o1`, the GFP response vs DMSO is reported as 182% (active).
With `COc1ccc(C2N3CC(C)(C)CN23)cc1` (stereo not given) the GFP response vs DMSO was 95% [median GFP as percent of DMSO wells].
